The full ranking holds about 24,000 sequences; the median of “enrichment r” is about 0.99, and the highest 2% start at about 3.7. For the sample, the highest values were picked, then their nearest neighbours and some sequences at random.
T1: UNK ZnF1-3 (human, UniProt Q9C0B0 31-174)
T1 sequence: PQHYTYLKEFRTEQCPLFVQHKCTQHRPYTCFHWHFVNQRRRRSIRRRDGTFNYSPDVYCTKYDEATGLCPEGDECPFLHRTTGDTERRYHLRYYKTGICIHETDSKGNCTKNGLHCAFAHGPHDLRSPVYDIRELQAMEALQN

B1: chr3:10015032:10015033:+_ENSMUSG00000027533_ENSMUST00000029046|mus_mus|mus_mus_mus_hu_True|58_58 (ssRNA)
RNA: GGGAGUUCUACAGUCCGACGAUCGUUUUUACCAUCACAAGUGAUGAUACAAUCUGGCUUGGCCAUUGCGCCCAUUUUCCUAAGAGCUAUUCCCACUCCUAGCUCCUUCAUGUAUUCAUCAAAGCCUUUGCUGUCCACCAGGCGCAACAGAGGAUUGAGCAUCA
B2: chr14:102449733:102449734:+_ENSG00000197102_ENST00000360184|hu_mus|FALSE|FALSE (ssRNA)
RNA: GGGAGUUCUACAGUCCGACGAUCCAGCACCUGGAGCUUCUCGUACUCGUCGUCCCACGUCUGGAAGACUUCGAAGCAAGCCACCAUGACCUUUUCAAACUCUUCAUAGGCUACAUGCAUCAACUUCCGAGUGCCCAAGACCUUCAACAGAGGAUUGAGCAUCA
B3: chr7:107985766:107985767:+_ENSMUSG00000029461_ENSMUST00000049053|mus_hu|FALSE|FALSE (ssRNA)
RNA: GGGAGUUCUACAGUCCGACGAUCCCCUAGGUAAAUUUUUGUAAGCAAGGUGCCCACUAGGUAGGAAGGCUGCAUUUAAUGCUAAUUUACUGUAAGGUCUAGGGAAGUCCUUUCCGCUUCUCUGGGCCUCAGUUUCCUCAUCUGCAACAGAGGAUUGAGCAUCA
B4: chr6:30403744:30403745:+_ENSMUSG00000029775_ENSMUST00000068259|mus_mus|motif|central (ssRNA)
RNA: GGGAGUUCUACAGUCCGACGAUCAGGAGAAGGCUAAACACUGAUUAUCUAUGGAUUUCGAUUGUGUGUGCUUUCACCUUGCGGCAGUGGAUAACGAAAGAUCAGUCAUACUUUUAAUCUAGAAAUGUUAAUAUUUUCAUCAUACAACAGAGGAUUGAGCAUCA
B5: chr10:57235669:57235670:-_ENSMUSG00000019877_ENSMUST00000020027|mus_hu|FALSE|FALSE (ssRNA)
RNA: GGGAGUUCUACAGUCCGACGAUCAAAUUGUGGAAUACAAUGUCUACACACAGAAUAAGGUUGGGGAAUUAAGCUGAAUUGUUAUAUUCCAUUCACAUUAAUAAAUAUUUUUAAAGAAGAAAUUGUAGAUUUUAAAAGCUUCAUCAACAGAGGAUUGAGCAUCA
B6: 48457567_48458910_1668_CDS_ENSG00000079387_ENST00000551330|human|control|control (ssRNA)
RNA: GGGAGUUCUACAGUCCGACGAUCGAGAACUUCAUCCUGAUUCCCAUUACGAAAUACAUUCUUUAUUUCUUUCUCCAUUUCCUCUGUAAUUUCAGGAAAUUCAUCUUCACUAUCAGUUAAUUUAUGACCUUUUUUUUGUGUUUCCAACAGAGGAUUGAGCAUCA
B7: chr4:140213729:140213730:-_ENSG00000109390_ENST00000265500|hu_mus|FALSE|FALSE (ssRNA)
RNA: GGGAGUUCUACAGUCCGACGAUCGAAGCUGACUGUAUUAUUUCCAAAGUUUAUUCCAAUCCAUUUCUUCUUUUAUACUCCAAAACAUCUUCAUUGUGUGUUUGGAUGAGCUACAAGAUAAUGGUUAAAAUUAGAAAUGUGAGCCAACAGAGGAUUGAGCAUCA
B8: chr14:57341393:57341394:-_ENSMUSG00000021938_ENSMUST00000022507|mus_hu|FALSE|FALSE (ssRNA)
RNA: GGGAGUUCUACAGUCCGACGAUCCUGAAUAUUCAGAAGCUAUAUGAAAUGUAGCUGGAAAUUCCGAUUUCACAGAACAUCAGUGGUUUAUACAAAUUAAACUCCCAUACCCUCCCACCCCCACAUAUACUACUCUAUCUACCCCAACAGAGGAUUGAGCAUCA
B9: 98287512_98287632_2604_3pUTR_ENSG00000180543_ENST00000322128|human|control|control (ssRNA)
RNA: GGGAGUUCUACAGUCCGACGAUCUACCUCCCCAGCUGUAUGUAGAAAAAUGUGGUUUUUCAGUUGUUUUCUCUGUGGUACUAUUUAAACAAAAUAAAAAAGAAUAAGGAAAGAAGGAAGGGGAAGGCAGAAGAGGAGGAAAGGCAACAGAGGAUUGAGCAUCA
B10: chr14:49633609:49633610:-_ENSMUSG00000061244_ENSMUST00000162175|mus_mus|FALSE|FALSE (ssRNA)
RNA: GGGAGUUCUACAGUCCGACGAUCCAUUCAUUUUCUGACACCAACAUUUUCCAGGAUUAUAACAGUCAUGUAGGUUUAUAGAAUUUGAAAUUUAUAAAUUAAAGUAUAGAAUUCAACAUAACAGGGAAAAGAUAAAAAUACAGCCAACAGAGGAUUGAGCAUCA
B11: chr11:130013608:130013609:+_ENSG00000084234_ENST00000528499|hu_hu|motif|central (ssRNA)
RNA: GGGAGUUCUACAGUCCGACGAUCAGCAUGUGUCAGACAAUACAAUGGAAGUGGGGUUUCUGAUUAAUUUAAAAAAGAAAACGGCAUCAAAUAUCUGCAAUAGAUCAUUUUUUUCAUUUAAGGUUUAUAUAUCAUAUAUUGUUACAACAGAGGAUUGAGCAUCA
B12: chr14:62153831:62153832:-_ENSMUSG00000021930_ENSMUST00000100496|mus_mus|FALSE|FALSE (ssRNA)
RNA: GGGAGUUCUACAGUCCGACGAUCAUAUUUGUUUAAAUAAGAUUAAAUAAGUUGCCUAGAUCUUUUAAACCAAACCUCAGCAUGGUAUAAUGAAUACAUGGGUUCCUUGGACAACAAUUAGAAGCUCAGUGUUCAGCAUGUGUUCAACAGAGGAUUGAGCAUCA
B13: chr4:136876768:136876769:-_ENSMUSG00000006699_ENSMUST00000051477|mus_mus|FALSE|FALSE (ssRNA)
RNA: GGGAGUUCUACAGUCCGACGAUCAAACAACAAACGUUUGUGGGGAUUUUUGUUUUUUUUUUUAAACAAAGAAAACAAAAACUAGCACUCAUUGCUUUUCAGACAAUACAUAAUUAUUCAAAAUUAACUAUUACUGGAAGGGCACAACAGAGGAUUGAGCAUCA
B14: chr17:64801638:64801639:+_ENSG00000154229_ENST00000413366|hu_mus|hu_hu_hu_mus_False|28_38 (ssRNA)
RNA: GGGAGUUCUACAGUCCGACGAUCUAUAUAUAUAUAUACAUAUGUACACAUAUAUAGUAAAACCCUAGUUAAACGUGUAAAGUAGCCAUUCAUUUUUGAAAUUUUAUCUACAUUUAAAAAUUAAUAUAUCUGAUAGAGUGCCAGCAACAGAGGAUUGAGCAUCA
B15: chr16:35696996:35696997:-_ENSMUSG00000022848_ENSMUST00000023554|mus_mus|FALSE|FALSE (ssRNA)
RNA: GGGAGUUCUACAGUCCGACGAUCAAGACGGGUCCAGGAGCCAUGCAAUGAGUAUGUUUUUGUUUUUGUUUUUUUUAAAAAUCCAUUAUUUAUAGAAAGAAAUAGGUAUUGGCAAAAAUCUGUCCAAUCAAAUACAAUGACUUCCAACAGAGGAUUGAGCAUCA
B16: chr7:141450121:141450122:+_ENSG00000106028_ENST00000265304|hu_mus|hu_hu_hu_mus_True|68_68 (ssRNA)
RNA: GGGAGUUCUACAGUCCGACGAUCUCAUCCGUUCUAUGCCUUUUCUUUUGUCUGGUCACUCAGAAAUAUAAUAUUAUCAGCUAUGAUUGUUGUUGCUUGCCGCCUCACAUUGUUUUUAUCCAUGUACUCGCCAUAGUCCACUUUCAACAGAGGAUUGAGCAUCA
B17: chr11:80063784:80063785:+_ENSMUSG00000017686_ENSMUST00000092857|mus_mus|FALSE|FALSE (ssRNA)
RNA: GGGAGUUCUACAGUCCGACGAUCCAUUAGGUUUCUUCCAAGGAGAGACUGAAGAACUCCAGUUUUCCCACAGCCUUUCACUCCAAUUACAUUACACCUGAACACAUUUCUCUGAGUCUGUUUUUUCUGCAGGUCAAUCUUUUUCAACAGAGGAUUGAGCAUCA
B18: chr9:95013113:95013114:-_ENSG00000196305_ENST00000443024|hu_hu|hu_hu_hu_mus_False|58_58 (ssRNA)
RNA: GGGAGUUCUACAGUCCGACGAUCCUCAGUCAGAAAGGGCGUGUAAGGGGCCAUCAGUCUGCACAGAGAAAGCAGGACACUAAACAAUGUCUCCAGAGCCAUGACACAGUCUUCCACCCCACUCUCACCCUUUAACCUCCUCCUCAACAGAGGAUUGAGCAUCA
B19: 76184225_76186117_1027_CDS_ENSG00000119685_ENST00000298832|human|control|control (ssRNA)
RNA: GGGAGUUCUACAGUCCGACGAUCCCAUUUGUUUCCAUAAUCCUCCACUUCUGGAUCGUCACAACUGACGUAAUCUCCACUUUUCUUGUUGACACUGUAGUUUGUCAGAUGCAUGAACUGGUUCCGAAUGUUCUUGGCUCCUUGCAACAGAGGAUUGAGCAUCA
B20: chr11:31958201:31958202:+_ENSMUSG00000020297_ENSMUST00000020537|mus_mus|FALSE|FALSE (ssRNA)
RNA: GGGAGUUCUACAGUCCGACGAUCCCAUGAGUUUGUGCAAAUCUUGCAAGCUCACCAUUGAGUGGUACUCUGUGCAUUCCUAGUUGAGAAAUGCCAACAUCACCUUCCUCUCCAAAUCAGCCUUGCCUGCCAUCGCUGUGCUUCCAACAGAGGAUUGAGCAUCA
B21: 32462045_32462714_1507_3pUTR_ENSMUSG00000027668_ENSMUST00000091257|mouse|control|control (ssRNA)
RNA: GGGAGUUCUACAGUCCGACGAUCACUCUUAUACACUUUCAGUACACUGGGGGUAGGAUGAAACUCAGAACAAAACUCAUCAACCAAAACAGAUAGUCGACAAAUUUCAUCUGUCAUUGCACAAGAAACCUUGUUUGCCACCUCCAACAGAGGAUUGAGCAUCA
B22: 7395510_7396407_2237_ncRNA_ENSMUSG00000031153_ENSMUST00000132456|mouse|control|control (ssRNA)
RNA: GGGAGUUCUACAGUCCGACGAUCAUGUUCUGCAGCUUCUUGUUCAUUUCUCGAAGGUUCUCAUCGCCUGGCUUCACUAGGUCUCUCAGGACACUGCCCAGCCCACUUCGGUCUGUGUGGCCUGCUGCCACAGACACAUCAAUCCAACAGAGGAUUGAGCAUCA

Biological target: T1, UNK ZnF1-3
Test: nsRBNS (natural sequence RNA bind-n-seq); RBNS binding buffer (assumed for nsRBNS): 25 mM Tris pH 7.5, 150 mM KCl, 3 mM MgCl2, 0.01% Triton X-100, 500 ug/ml BSA, 20 U/ml SUPERase-In, 4 C; UNK is unkempt and MSI1 is Musashi-1; names of the RNAs are library labels; protein concentration not given here; high values mean tight binding

First: B1
Second: B2
The binding signal of the first is lower: 0.594 enrichment R for the first, 1.2 enrichment R for the second.

Compared with B3, B4 is higher in binding signal: 0.876 enrichment R for the first, 0.934 enrichment R for the second.

Compared with B5, B6 is lower in binding signal: 6.49 enrichment R for the first, 0.373 enrichment R for the second.

Compared with B7, B8 is higher in binding signal: 1.21 enrichment R for the first, 4.65 enrichment R for the second.

Going from B9 to B10, the binding signal rises from 3.05 enrichment R to 5.9 enrichment R.

First: B11
Second: B12
The binding signal of the first is higher: 5.2 enrichment R for the first, 0.982 enrichment R for the second.

Compared with B13, B14 is higher in binding signal: 0.695 enrichment R for the first, 2.54 enrichment R for the second.

Going from B15 to B16, the binding signal falls from 2.16 enrichment R to 0.465 enrichment R.

Compared with B17, B18 is higher in binding signal: 0.484 enrichment R for the first, 1.48 enrichment R for the second.

First: B19
Second: B20
The binding signal of the first is lower: 0.4 enrichment R for the first, 0.67 enrichment R for the second.

First: B21
Second: B22
The binding signal of the first is higher: 1.52 enrichment R for the first, 0.526 enrichment R for the second.
